Platelet DG rel – platelet dense granule release activity. inhibition, %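 (compounds screened at 7.5 µM in platelet-rich plasma)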. AID 1663. human platelet-rich plasma, SFLLRN dense granule ATP release, luminescence. 0.22% of 300,000 active;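 active means mean replicate score, as percent of positive control, at or above 50; inconclusive means mean below 50 but at least one replicate at or above 50; inactive means mean and every replicate below 50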
HIF activator – HIF pathway transcriptional activation; activation, % at 7.5 µM (by protocol); AID 1910; 0.32% of 300,000 active; U2OS HRE-luciferase reporter, luminescence; normalized: DMSO 0%, desferrioxamine 100%;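 active means mean activation of at least 10% of the iron chelator positive control signal, with at least half of replicates also reaching 10%; inconclusive means mean and replicate majority disagree about reaching 10%; inactive means mean and most replicates under 10%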
NTR1 ag – NTR1 (human) agonism. 0.17% of 330,000 active. AID 493036. activation, % at 20 µM. NTR1-U2OS beta-arrestin-GFP spot imaging, agonist mode;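 active means activation at or above 40% of the spot to cytoplasm intensity ratio, with at least 20 cells analyzed; inconclusive means wells under 20 cells, flagged as cytotoxic or low count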
Target sequence (P30989 whole entry, looked up): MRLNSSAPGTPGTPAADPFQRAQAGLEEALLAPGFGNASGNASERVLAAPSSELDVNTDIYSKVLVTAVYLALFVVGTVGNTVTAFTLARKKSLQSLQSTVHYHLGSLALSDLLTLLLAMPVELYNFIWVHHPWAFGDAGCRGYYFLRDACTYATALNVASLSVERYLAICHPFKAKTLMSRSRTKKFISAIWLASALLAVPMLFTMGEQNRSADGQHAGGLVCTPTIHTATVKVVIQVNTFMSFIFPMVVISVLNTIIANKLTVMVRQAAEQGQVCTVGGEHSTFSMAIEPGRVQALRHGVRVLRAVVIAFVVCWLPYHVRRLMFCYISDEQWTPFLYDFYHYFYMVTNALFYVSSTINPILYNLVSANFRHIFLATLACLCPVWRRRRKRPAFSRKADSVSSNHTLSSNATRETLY
Large screens that a line does not name were inactive. Compounds with a hit are over-represented: about 0.63% of the library has one in this group of screens.

S=c1[nH]nc(-c2cccc(Br)c2)o1	none
COc1cccc(C(=O)NCC(=O)N/N=C/c2c(C)[nH]c3ccccc23)c1	none
O=C(NCC1CCCO1)C(C(=O)c1ccc(F)cc1)n1ccccc1=O (stereo not given)	none
CC(CN1CCCCC1)OC(=O)c1ccco1 (stereo not given)	none (no result: Platelet DG rel)
O=C(NC(=S)Nc1ccccn1)c1cc(-c2ccccc2)nc2ccccc12	HIF activator 184
O=C(CSc1nc2nc3c(cc2c(=O)n1-c1ccccc1)CCCC3)Nc1ccccc1	none
COc1ccc(CCNC(=O)c2ccc3c(c2)SC2=NS(=O)(=O)CCN23)cc1	Platelet DG rel 77
O=C(c1ccc(C(F)(F)F)cc1)C1CCCN(C(=O)Cn2cncn2)C1 (stereo not given)	none
COc1ccc(S(=O)(=O)n2oc(=O)cc2-c2ccccc2)cc1OC	none
COCCn1c(=O)[nH]c2cc(C(=O)N3CCN(c4cccc(Cl)c4)CC3)ccc2c1=O	none
Cc1cc(NC(=O)Nc2cccc(Cl)c2)n(C(C)(C)C)n1	none
Cc1ccc(N=Nc2cc(C)ccc2N)cc1	Platelet DG rel 70.1
CC1=C(C(=O)OC(C)C)C(c2cccc([N+](=O)[O-])c2)n2c(cc(=O)[nH]c2=S)N1 (stereo not given)	none
c1ccc(-c2cn(CC3CCCCC3)nn2)cc1	none
CSc1ccc(/C=N/n2c(Cc3ccc(Br)cc3)n[nH]c2=S)cc1	none
O=C1c2ccccc2C(=O)N1OS(=O)(=O)c1ccc(F)cc1	Platelet DG rel 60 (no result: NTR1 ag)
CCCN(CC(=O)Nc1ccccc1C)C(=O)c1ccc2ccccc2n1	none
N#C/C(=C\c1ccc(/C=C(/C#N)c2nn(CCO)c(N)c2C#N)cc1)c1nn(CCO)c(N)c1C#N	HIF activator 155
Cc1ccc(NC(=O)CN(C)S(=O)(=O)c2cccc3nsnc23)cc1	none
C=CCOc1ccc(C(=O)/C=C2/C(=O)Nc3ccccc32)cc1	none
O=C(Nc1ccccc1)c1ccccc1CCc1ccccc1	none
Cc1cccc(CSc2nnc(CCCCCNC(=O)OC(C)(C)C)o2)c1	none
CCCc1cc(=O)oc2cc(OCC(=O)N3CCc4ccccc43)ccc12	Platelet DG rel 74.4
Cc1n[nH]c(=S)n1/N=C/c1c(O)ccc2ccccc12	none
CCCCc1cc(=O)oc2cc(OCC(=O)N3CCc4ccccc43)ccc12	none
Cc1ccc(-n2nnnc2SCC(=O)NCCC2=CCCCC2)c(C)c1	none
O=C1N/C(=C\c2ccc(O)cc2)C(=O)c2ccccc21	Platelet DG rel 79.9
CN(C)c1nc(Nc2ccccc2)nc(N(C)C)n1	none
CCCCNC(=O)c1ccc2c(c1)ncn2C1CCCC1	none
CC1(c2ccc([N+](=O)[O-])c(CS(=O)(=O)c3ccccc3)c2)OCCO1	none
CCCc1cc(-c2nc(N)ncc2-c2ccc3c(c2)OCCCO3)c(O)cc1OC	Platelet DG rel 69.6, NTR1 ag 49.3
CC(NS(C)(=O)=O)C(c1cccs1)N1CCN(C)CC1 (stereo not given)	none
O=C(N/N=C/c1ccc2c(c1)OCO2)c1cccs1	none
CCC1=NN2C(=N)/C(=C\c3ccc(OCc4cc(=O)n5nc(CC)sc5n4)c(OC)c3)C(=O)N=C2S1	none (no result: NTR1 ag)
CNc1nc(-c2ccccn2)nnc1-c1ccccc1	HIF activator 14
O=C1NCCOC(=O)[C@H](Cc2ccc(F)cc2)C/C=C\C[C@@H]1CC(=O)N(CCO)Cc1ccccc1	none (no result: Platelet DG rel, HIF activator)
COc1ccc(C(=O)O/N=C(\N)c2ccc(Br)cc2)cc1	none
CCCCOc1ccc(-c2cc(C(=O)NNC(=S)NCC)c3ccccc3n2)cc1	Platelet DG rel 77
COc1ccc(CCNC(=O)c2ccc3c(c2)S(=O)(=O)N=C2CCCCCN23)cc1	none
CC(C)c1ccc(NC2CCCN(C(=O)c3ccco3)C2)cc1 (stereo not given)	none
Cc1cc(/C=N/n2c(COc3ccccc3)nc3ccccc3c2=O)c(O)c([N+](=O)[O-])c1	HIF activator 14.5
O=C(N/N=C/c1ccccn1)c1ccc(Cl)cc1	HIF activator 11.7
COC(=O)n1c(=O)oc2ccc(S(=O)(=O)N3CCCCC3)cc21	none
CCOc1ccc(Nc2nc(N)nc(CCl)n2)cc1	none
CC(=O)c1ccc(N(C(=O)c2csnn2)C(C(=O)NC(C)(C)C)c2cccs2)cc1 (stereo not given)	HIF activator 34.7
O=c1oc2cc([N+](=O)[O-])ccc2nc1/C=C(\O)c1cccc(Br)c1	HIF activator 16
Cc1ccc(C)c(OCC(=O)Nc2ccccc2C(=O)NC2CC2)c1	none
CC(=O)N1CCc2cc(S(=O)(=O)CCC(=O)Nc3ccccc3F)ccc21	none
O=C(Nc1ccccc1)Nc1cccc(C(F)(F)F)c1	none
S=C(NCc1ccc2c(c1)OCO2)NCc1ccc2c(c1)OCO2	none
COc1ccc(CC(NC(C)=O)C(=O)NC2CCN(C(=O)Nc3ccc(Cl)cc3)CC2)cc1OC (stereo not given)	HIF activator 36.5
Cc1cccc(Oc2nc3ccccn3c(=O)c2/C=C(\C#N)C(=O)NC2CCS(=O)(=O)C2)c1 (stereo not given)	none
CCc1cnccc1CCC(=O)Nc1ccccc1C	HIF activator 429.9
NC(=O)c1sc2nc3c(c(-c4cccs4)c2c1N)CCCC3	none (no result: NTR1 ag)
Brc1ccc(-c2nnc(Cc3ccccc3)o2)cc1	none
COc1ccc(-c2cc3ccc(OCC(N)=O)cc3oc2=O)cc1OC	none
Nc1nc2c(s1)C(=O)CCC2	none
Cc1cccc(C(=O)Nc2cccc(C(=O)N/N=C/c3cccc(C)n3)c2)c1	none
COCCn1c(=NC(=O)c2ccc(S(=O)(=O)N3CCCc4ccccc43)cc2)sc2cc(S(C)(=O)=O)ccc21	HIF activator 105.1
CCNC(=S)NNC(=O)c1cc(-c2cccc(C)c2)nc2ccccc12	none
COc1ccc(C)cc1Nc1nc(N)c2ccccc2n1	none
O=C(O)C1CCCN1S(=O)(=O)c1cccc(S(=O)(=O)N2CCCC2C(=O)O)c1 (stereo not given)	none
CN(CCc1ccccn1)c1ccc([N+](=O)[O-])cn1	none
CCCCn1c(N)c(N(C)C(=O)c2cc3c(F)cccc3s2)c(=O)[nH]c1=O	none (no result: Platelet DG rel, HIF activator)
NC(=O)c1cc(S(=O)(=O)Nc2cccc(Cl)c2)cs1	none
CCOC(=O)c1c(-c2ccccc2)oc2cc(CN(C)C)c(O)c(CN(C)C)c12	HIF activator 12.2
COc1ccc(O)c(/C=N/NC(=S)Nc2cccc(S(=O)(=O)N(C)C)c2)c1	HIF activator 42 (no result: NTR1 ag)
COc1ccc(NC(=O)c2cc([N+](=O)[O-])ccc2O)cc1	Platelet DG rel 71.5
O=C(CN1C(=O)NC2(CCc3ccccc32)C1=O)NCCc1ccccc1 (stereo not given)	none (no result: Platelet DG rel, HIF activator)
COc1ccc(N2CCN(C(=O)c3ccccc3NC(=O)c3ccccc3)CC2)cc1	none
O=C(CCNC(=O)c1ccc(Cl)cc1)Nc1ccc(S(=O)(=O)N2CCCCC2)cc1	none
CCOC(=O)c1cnc2cc(-c3ccc(Cl)cc3)nn2c1N	none (no result: HIF activator)
Nc1nnc(SCC(=O)NNC(=O)c2ccc(Cl)cc2)s1	none (no result: Platelet DG rel, HIF activator)
COc1ccc(C(=O)Nc2ccccc2C(=O)Nc2cccnc2)cc1	Platelet DG rel 64.0
Cc1ccc(/C=C2/NC(=O)N(Cc3ccccc3)C2=O)s1	none
CC(C)(C)CC(=O)O/N=C(\N)c1ccccn1	none
CCN(CC)c1ccc(NC(=O)CSc2nc3nc(C)cc(C)c3c(=O)[nH]2)cc1	HIF activator 385.9
Cn1nc(C(=O)OCC(=O)NCc2ccc(Cl)cc2)c2ccccc2c1=O	none (no result: Platelet DG rel, HIF activator)
Cc1nc2ccccc2n2c(-c3ccccc3)c3c(=O)n(C)c(=O)n(C)c3c12	HIF activator 212.0
COc1ccc(N2CSC3=C(C#N)C(c4cccs4)CC(=O)N3C2)cc1 (stereo not given)	none
O=C(CN(C(=O)c1ccc(Cl)cc1)N1C(=O)C2C3C=CC(C3)C2C1=O)c1cccs1 (stereo not given)	none
COc1ccc(OC)c(Nc2nc3ccc(C)cc3n3cnnc23)c1	none
COc1ccc(NC(=O)c2cccc([N+](=O)[O-])c2)cc1	none
Cc1cccc(Oc2nc3ccccn3c(=O)c2/C=C(\C#N)C(=O)NC2CCS(=O)(=O)C2)c1C (stereo not given)	Platelet DG rel 56.7
O=c1[nH]cnc2sc3c(c12)CCN(Cc1ccccc1)C3	none
O=C(NC(=S)N1CCN(c2ccc(F)cc2)CC1)C12CC3CC(CC(C3)C1)C2	none
